According to PubChem BioAssay AID651957 (The Scripps Research Institute Molecular Screening Center, 2012):
Hit rate of the full screen: of about 370,000 compounds, about 620 (0.17%) were called active. The sample as a whole holds a higher share of actives than the screen did. A number with no mark means an inactive call.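 Rule for the calls: active = inhibition above the mean inhibition of all tested compounds plus 3 SD, set per campaign (cut at about 52% in these data); inactive = the rest.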

These compounds were tested against Nuclear receptor coactivator 2 (Homo sapiens) (UniProt Q15596) (assay: decrease of SRC2 fusion reporter luminescence – cell-based, SRC2 inhibitor project, primary screen (AID 651957;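 note: 0% = DMSO treated cells and 100% = cells given Gossypol at 36 µM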)). Details: HEK293 GAL4-SRC2 luciferase reporter, at 9 µM, stronger effect = higher value.
Sequence of Nuclear receptor coactivator 2 (Homo sapiens) (Q15596 whole entry, looked up, the tested form may be a part): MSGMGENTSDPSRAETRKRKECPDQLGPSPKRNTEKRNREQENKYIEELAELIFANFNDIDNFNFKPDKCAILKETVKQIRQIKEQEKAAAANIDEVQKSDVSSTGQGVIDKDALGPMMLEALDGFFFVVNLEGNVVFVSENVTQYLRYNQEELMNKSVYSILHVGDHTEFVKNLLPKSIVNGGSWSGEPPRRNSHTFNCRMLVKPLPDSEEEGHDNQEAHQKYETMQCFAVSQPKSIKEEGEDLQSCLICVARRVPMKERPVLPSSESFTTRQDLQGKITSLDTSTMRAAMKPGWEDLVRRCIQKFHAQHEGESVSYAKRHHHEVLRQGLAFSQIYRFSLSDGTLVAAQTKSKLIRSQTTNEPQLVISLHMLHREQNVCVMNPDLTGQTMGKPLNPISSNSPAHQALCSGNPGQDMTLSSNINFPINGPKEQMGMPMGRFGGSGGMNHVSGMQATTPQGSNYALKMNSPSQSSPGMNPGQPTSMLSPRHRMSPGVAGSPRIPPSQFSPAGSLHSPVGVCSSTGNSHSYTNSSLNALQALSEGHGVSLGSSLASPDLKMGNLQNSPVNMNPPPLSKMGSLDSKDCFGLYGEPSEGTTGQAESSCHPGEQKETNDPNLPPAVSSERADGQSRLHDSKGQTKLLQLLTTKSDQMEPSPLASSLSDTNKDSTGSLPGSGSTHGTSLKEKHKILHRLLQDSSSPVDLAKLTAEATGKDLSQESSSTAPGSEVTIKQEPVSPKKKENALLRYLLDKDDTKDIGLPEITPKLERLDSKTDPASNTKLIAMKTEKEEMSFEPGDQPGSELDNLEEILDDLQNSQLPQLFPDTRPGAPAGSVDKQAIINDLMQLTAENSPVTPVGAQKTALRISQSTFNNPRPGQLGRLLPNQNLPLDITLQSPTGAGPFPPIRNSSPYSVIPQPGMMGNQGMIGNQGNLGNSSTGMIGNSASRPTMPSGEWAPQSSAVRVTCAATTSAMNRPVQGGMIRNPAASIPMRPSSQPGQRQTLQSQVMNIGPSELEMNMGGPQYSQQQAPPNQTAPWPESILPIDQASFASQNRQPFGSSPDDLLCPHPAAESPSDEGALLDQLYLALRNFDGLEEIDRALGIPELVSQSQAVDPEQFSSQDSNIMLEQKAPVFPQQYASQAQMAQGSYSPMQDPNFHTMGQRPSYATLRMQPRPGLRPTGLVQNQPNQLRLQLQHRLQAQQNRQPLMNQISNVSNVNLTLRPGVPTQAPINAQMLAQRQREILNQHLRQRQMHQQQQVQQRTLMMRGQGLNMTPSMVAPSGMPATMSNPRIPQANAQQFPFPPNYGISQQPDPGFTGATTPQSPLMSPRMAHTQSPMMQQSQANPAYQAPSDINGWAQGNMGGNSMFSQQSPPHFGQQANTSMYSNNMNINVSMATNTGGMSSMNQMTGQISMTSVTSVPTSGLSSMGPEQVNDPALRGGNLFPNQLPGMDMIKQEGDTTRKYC

Structure (SMILES)	inhibition
CCOC(=O)[C@]12CCCCC/C=C\1N(Cc1ccc(OC)cc1)C(=O)[C@H]2CC(=O)N1CCOCC1	8.19%
O=C(CN1CCN(c2ccc(O)cc2)CC1)NC1CCCc2ccccc21 (stereo not given)	0.42%
C[C@H](NC(=O)C1CC(=O)N(c2ccc3c(c2)OCO3)C1)C(=O)NCc1ccco1 (stereo not given in full)	-21.3%
O=C(CN1C(=O)c2ccccc2S1(=O)=O)N1CCc2ccccc21	73.3% (active)
CC(C)Cc1nc(Nc2ccc(S(=O)(=O)N3CCCC3)cc2)c2nnn(Cc3ccccc3)c2n1	-14.5%
CCCC(CCC(=O)OC)(C(=O)OCC)c1csc(N)n1 (stereo not given)	11%
Cc1ccccc1NC(=O)COC(=O)c1ccc(Sc2ncn[nH]2)c([N+](=O)[O-])c1	-15.7%
CC(C)CNc1cccc2c1S(=O)(=O)N(Cc1cn(Cc3ccccc3C(F)(F)F)nn1)Cc1ccccc1O2	2.85%
COC(=O)[C@]12C[C@H](CC(=O)NCc3cccc(C(F)(F)F)c3)C(=O)N(Cc3ccc4c(c3)OCO4)C1=C[C@H](COCc1ccccc1)O[C@@H]2C	4.24%
CC(=O)Nc1ccc(S(=O)(=O)N2CCCC2C(=O)O)cc1 (stereo not given)	10.5%
CC(CCN1CCC(C(O)(c2ccccc2)c2ccccc2)CC1)Oc1ccc(C(F)(F)F)cc1 (stereo not given)	-7.91%
CN(c1ccc(OCC(=O)OCC(=O)Nc2cccc([N+](=O)[O-])c2)cc1)S(=O)(=O)c1ccc(F)cc1	5.05%
Cc1cc(C(=O)COC(=O)CNC(=O)c2ccc(F)cc2)c(C)n1Cc1ccco1	-4.87%
CC(C)CNc1cccc2c1S(=O)(=O)N(Cc1cn(Cc3ccc(Cl)cc3)nn1)Cc1ccccc1O2	26.6%
CC(OC(=O)CN1C(=O)C2CCCCC2C1=O)C(=O)Nc1ncc(Cl)cc1Cl (stereo not given)	1.55%
O=C(CSc1nnc(-c2ccccn2)n1-c1ccccc1)Nc1ccc2cn[nH]c2c1	-5.6%
NNC(=O)C1CC(O)CN1S(=O)(=O)c1ccc(Cl)cc1 (stereo not given)	23.4%
COc1cccc(N(C)C(=O)[C@@H](C)[C@@H](O)c2ccc3ccccc3c2)c1	-32.8%
COc1ccc2cc(C(=O)O)n(CC(=O)c3ccccc3)c2c1	-12.1%
N#CCC[C@H]1CC[C@]2(CCCN(Cc3ccc(Cl)cc3)C2)O1	7.54%
COC(=O)c1cc(S(=O)(=O)N2CCN(c3ccccc3C)CC2)cn1C	20.3%
O=C1NC(c2ccccc2)Oc2ccccc21 (stereo not given)	-0.1%
CC(=O)c1cc(-c2ccc3ccccc3c2)c(=O)n2c1CCC2	-32.7%
O=C(NCc1ccccc1)[C@H]1CCCN1C(=O)[C@H]1CCCN1C(=O)N1CCOCC1	3.99%
O=C(NCc1nnc(SCC(=O)N2CCCCCC2)o1)c1ccc(F)cc1	-14.4%
O=C(CSc1nnc(-c2ccccc2)n1Cc1ccco1)Nc1ccccc1-c1ccccc1	-16.5%
O=C(NCc1ccc2c(c1)OCO2)c1cc2c(s1)CS(=O)(=O)C2	13.1%
OCCN1CCN(C(=S)c2ccc(-c3ccccc3)cc2)CC1	71.1% (active)

Structure (SMILES)	inhibition
CCOC(=O)c1sc(N)c(C#N)c1COC(=O)C1=COCCO1	7.27%
Cc1nc(-c2ccccc2)cn2c1nc1ccccc12	7.57%
Cc1ccc(NC(=O)CCOc2ccccc2)cc1S(=O)(=O)Nc1ccccc1Cl	9.26%
COCc1[nH]nc2c1C(c1ccccc1)N(c1ccccc1)C2=O (stereo not given)	13.8%
CCC(C)CN1C(=O)CN(S(C)(=O)=O)CC1(C)C(=O)Nc1ccc2c(c1)OCCO2 (stereo not given)	-21.3%
COc1cc(C(=O)Nc2cc(C(F)(F)F)ccc2N2CCOCC2)ccc1O	-7.29%
Cc1ccc(CS(=O)(=O)c2ncc(Cl)c(C(=O)Nc3nnc(C)s3)n2)cc1	64% (active)
Cc1ccc(NC(=O)Nc2cc(C)nn2-c2ccccc2)cc1	-32.3%
CC(=O)Nc1ccc(NC(=O)C(C)n2c3ccccc3c3nc(=O)cc(C)n32)cc1 (stereo not given)	-6.71%
COc1ccc(NC(=O)CN2C(=O)CSC2=O)cc1	-15.1%
Cc1ccc(C2=CCN(C)C(=O)N2c2ccc(Cl)cc2)cc1	30.5%
CCOC(=O)C(C(=O)c1ccccc1)C(c1ccccc1)c1nccc2ccccc12 (stereo not given)	14.8%
CCOc1ccc(S(=O)(=O)NCCCn2ccnc2)cc1NC(C)=O	12.2%
CN1CCNC(=O)C1CC(=O)NCCC1=CCCCC1 (stereo not given)	20.1%
CCC(C)(C)c1ccc(Oc2ccc(NC(=O)COC(=O)C3=COCCO3)cc2)cc1	56.6% (active)
O=C(NCCC1=CCCCC1)C1CCN(S(=O)(=O)c2ccc(Cl)s2)CC1	-18.3%
CC(C)(C)OC(=O)NCc1cc(F)ccc1/C=C/S(=O)(=O)NCCc1ccccc1	4.87%
CC(=O)NCc1ccc(S(=O)(=O)NC2CCN(Cc3ccccc3)CC2)cc1	6.61%
C#CCNC(=O)C[C@H]1C[C@@]2(C(=O)OC)C(=C[C@H](C(C)C)O[C@@H]2C2CC2)N(Cc2ccco2)C1=O	14.7%
COc1cccc(NC(=O)C2(C)CCN2Cc2ccccc2Cl)c1 (stereo not given)	-0.04%
COc1ccc(C(=O)Nc2ccccc2C(=O)N/N=C/c2ccc(O)c(OC)c2)cc1	55% (active)
COc1ccc2c(c1)CCC/C2=N\OC(=O)c1ccccc1F	4.64%
Cc1ccc2nc(-c3ccccc3)c(CC3CCCCC3)n2c1	-25.6%
COc1ccc(N2c3ccccc3CN(Cc3ccccc3)[C@@H](C)[C@H]2Cc2ccc(-c3ccccc3)cc2)cc1	-9.73%
CCOC(=O)[C@]12CCCC3=C1N(CCC3)C(=O)[C@@H](CC(=O)N1CCSCC1)C2	12.6%
COC(=O)C1=C(C)N(Cc2ccc(C(F)(F)F)cc2)C(=NCc2ccc(C(F)(F)F)cc2)NC1c1cccc(Cl)c1 (stereo not given)	-4.35%
COc1cc(Cl)c(C)cc1NC(=O)COC(=O)c1cc(SC)ccc1Cl	-3.4%
